Screening data from PubChem BioAssay.
Compounds with a hit are over-represented: about 21% of the library has one in this group of screens.
HCV inh: HCV inhibition. Huh7.5.1 HCVcc-Cre infection, luciferase reporter, 44 h. Potency, µM (highest dose often 41.8 µM), inactives show at the top dose activity change, negative = inhibition, hits mostly inhibitors. 3.4% of 340,000 active. AID 651820; note: potency is the fitted concentration of half-maximal effect; % is set by controls: 0 for no effect and ±100 for the full control effect
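A cell-based infection assay in which seeded cells (1,000 per well) receive test compound after 4 h, are inoculated with HCVcc-Cre at approximately 0.5 moi, and are incubated 44 h before luminescence detection.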
Pf growth 96h: P. falciparum growth inhibition at 96 hour, primary screen for plastid delayed-death inhibitors | AID 504834 | 6.9% of 320,000 active | P. falciparum luciferase reporter growth, 96 h | Potency, µM (series often up to 28.7 µM), inactives show at the highest dose activity change, negative = inhibition, usual class: inhibitors; note: potency is the fitted concentration of half-maximal effect; % is set by controls: 0 for no effect and ±100 for the full control effect
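Infected RBCs, 2% Hct / 0.05% parasitemia final; luciferase-reporter P. falciparum; cpd 96 h, 37 C, 5% CO2; luciferase detection reagent; luminescence.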
Cycloheximide cs: affects cycloheximide protein synthesis inhibition readout, counter-screen; max response, %; 12% of 300,000 active; cell reporter, cycloheximide protein synthesis inhibition counterscreen; AID 2314; in the data active = max response mostly above about 13%, no sharp cut-off; inactive = mostly below about 14%; note: read at 38.3 µM for the half of the compounds with a filed dose; 0% is about no effect
Shiga toxin inh: inhibitors of Shiga toxin in Vero cells. Vero cells, Shiga toxin protein synthesis inhibition reporter. inhibition, % at 38.7 µM. 9.2% of 290,000 active. AID 2315; in the data active = inhibition mostly above about 28%, no sharp cut-off; inactive = mostly below about 43%; note: 0% is about no effect
Pf growth 48h: inhibits P. falciparum growth in the first generation, 48 h | P. falciparum luciferase growth in erythrocytes, 48 h | Potency, µM (titrated, usually from 28.7 µM), for inactives: at the highest dose activity change, negative = inhibition, usual class: inhibitors | 5.9% of 310,000 active; note: potency is the fitted concentration of half-maximal effect; % is set by controls: 0 for no effect and ±100 for the full control effect
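Parasite viability was followed by luminescence of a genomically integrated firefly luciferase. Cultures held 0.1% parasitemia at 2% hematocrit (final), incubated under 5% CO2 at 37 C.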
HCMV inh: inhibitors of human cytomegalovirus. HFF cells, HCMV-luciferase reporter, 72 h; stronger effect = lower value. activity change, negative = inhibition, % at 57.5 µM. 4.5% of 410,000 active; in the data active = activity change below about -60%; inconclusive = no clear call, values can overlap the other calls; inactive = above about -39%; note: % is set by controls: 0 for no effect and ±100 for the full control effect
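Two-dose cell screen: HFF monolayers treated with compounds and infected with luciferase-expressing HCMV at 1 PFU/cell, 72 h at 37C, then lysed for luciferase measurement.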
Active calls of the source: *; i = inactive; ? = inconclusive; · = no result given; ! = not active in a repeat; [ ] = remark or other dose. Unless noted, calls come from the whole dose curve; as a rule, active = well fitted inhibition curve with a large enough effect; inconclusive = small, poorly fitted or top-dose-only effect, or another doubt; inactive = no such curve, though single readings can be large or run the other way.

SMILES	HCV inh	Pf growth 96h	Cycloheximide cs	Shiga toxin inh	Pf growth 48h	HCMV inh
COc1ccc(C(=O)NCC(=O)N2CC=C(c3ccccc3)CC2)cc1OC	?	-28%	·	·	?	2
Cc1cccc(-c2cc(N)n(-c3ccccc3)n2)c1	17%	i	45*	65*	335%	153
CCn1cc(C(=O)OCC(=O)Nc2ccc(C)c(Cl)c2)c(=O)c2ccc(C)nc21	·	·	·	·	·	9
CC1CC(C)CN(CCOc2ccccc2-c2ccccc2)C1 (stereo not drawn)	23%	10µM*	-5	4	?	28
CCOc1ccccc1NC(=O)c1ccc(Cl)c(NC(=O)CC(c2ccccc2)c2ccccc2)c1	6%	9.3µM*	-3	7	?	-36
CCOc1cc(C(=O)O)cc(Cl)c1OCC#N	32%	7.4µM*	-1	0	6%	-7
O=C1c2cccc(OCc3ccc(F)cc3)c2CCN1Cc1ccc(F)cc1	6.3µM*	?	-2	-4	?	-82*
Cc1nn(C)c(C(=O)N/N=C/c2cccc3ccccc23)c1Cl	14%	-13%	11*	43*	21%	6
CC(=O)N1c2ccc(S(=O)(=O)N(C)CC(=O)N(Cc3ccccc3)C(C)C)cc2CC1C (stereo not drawn)	·	·	·	·	·	-19
O=C(NCc1cccs1)c1ccc(Cn2c(SCc3ccc(F)cc3)nc3cccnc32)cc1	·	·	·	·	·	-63*
COc1cc2c(cc1NC(=O)COCC(=O)O)oc1ccccc12	2%	45%	-1	17	34%	?
O=C(NN=C1CCCCCCC1)c1ccc2ccccc2n1	-3%	?	17*	27	0%	36
CC(C)CCN(CCC(C)C)C/C(O)=C(\C#N)c1nc(-c2ccccc2)cs1	?	2.6µM*	-1	-8	·	10
COCCNC(=O)c1c(N)sc2c1CCCC2	3%	?	-3	-18	9.3µM*	·
Cc1cccc(Nc2ccccc2C(=O)O)c1C	2%[8.37 µM]	?	-1	11	18%	-63*
COc1ccc(NS(=O)(=O)c2ccc(N3CCOCC3)c(NC(=O)c3cccc(F)c3)c2)cc1	-45%	?	-3	-9	?	-78*
O=C(CSC1=Nc2ccccc2C2CC=NN12)Nc1ccc2c(c1)OCO2 (stereo not drawn)	?	3%	16*	10	0%	50
CCCCCn1c(=O)[nH]c2cc(C(=O)N3CCN(c4ccc(C(C)=O)cc4)CC3)ccc2c1=O	7.9µM*	12µM*	-3	-1	?	-74*
CCOC(=O)Cn1nnc(-c2ccccc2)n1	-22%	?	-3	11	-15%	61
Cc1ccc(S(=O)(=O)N(C)c2ccc3sc(C)nc3c2)cc1	?	31%	-2	-17	21%	43
CCCCCSc1cc(OC)c(CCNC)cc1OC	?	?	-2	-9	·	-24
COc1cc(N)c2ncccc2c1Cl	-8%	·	·	·	·	-31
Cc1cccc(N2CCN(C(=O)C3CCN(S(=O)(=O)c4c(C)noc4/C=C/c4ccccc4F)CC3)CC2C)c1 (stereo not drawn)	·	·	·	·	·	-3
COc1cccc(-c2ccc(SCC(=O)N3CCOCC3)nn2)c1	8%	-10%	2	22	20%	100
CC(=O)O[C@H]1Cc2ccccc2N(C(N)=O)c2ccccc21	·	·	-7	-15	·	·
SMILES	HCV inh	Pf growth 96h	Cycloheximide cs	Shiga toxin inh	Pf growth 48h	HCMV inh
O=C(Nc1cccnc1)c1cc(F)cc(F)c1	16%	·	-3	19	33%	7
Cn1c(N2CCOCC2)nc2c1c(=O)n(Cc1ccc(Cl)cc1)c(=O)n2C	-5%	·	·	·	·	-31
O=C(CSc1nnnn1-c1ccccc1)NCC1(N2CCOCC2)CCCCC1	1%	?	·	·	?	-16
O=C(c1cccc(Cl)c1)N1CCCC(C(=O)N2CCN(c3ccccc3)CC2)C1 (stereo not drawn)	6%	11%	24*	50*	-24%	0
COc1ccccc1C(CNC(=O)c1cccc(S(=O)(=O)Nc2ccc(C)cc2)c1)N1CCCC1 (stereo not drawn)	-25%	15µM*	·	·	13µM*	-7
CC1(c2ccccc2)CC(C)(C)N2C(=O)C3(C(C#N)=C(N)Oc4cc(O)ccc43)c3cccc1c32 (stereo not drawn)	·	?	0	-20	·	31
CCOC(=O)CSc1nc2sc3c(c2c(=O)n1-c1ccccc1)CC(C(C)C)OC3 (stereo not drawn)	·	·	·	·	·	13
C/C(=N/NC(=O)c1ccccc1)c1ccc(NC(=O)C(F)(F)F)cc1	1%	31%	43*	135*	58%	0
O=C(CNC(=O)C1CCCCC1)Nc1ccc(F)c(Cl)c1	6%	?	12	44	150%	3
CCCn1c(N)c(C(=O)CSc2nnc(N)s2)c(=O)[nH]c1=O	-4%	?	·	·	-8%	7
Cc1cc(NC(=O)c2ccc(NC(=O)C3CCCO3)cc2)ccc1Br (stereo not drawn)	-1%	1%	42*	74*	28%	-74*
CC1=NN(c2ccccc2)C(=O)/C1=C/C=C/c1ccccc1	12%	?	-1	10	?	-69*
COc1ccc(/C=C/c2nc(S(=O)(=O)c3ccccc3)c(N(C)C)o2)cc1	22µM*	?	10	6	?	-9
COC(=O)CN1C2=NCCCN2c2ccccc21	12%	80%	-2	-12	32%	-7
O=C(CNc1cc(S(=O)(=O)N2CCCC2)ccc1OCC(F)(F)F)Nc1cccc(C(F)(F)F)c1	11µM*	13µM*	3	-12	?	-69*
CC(C)c1ccc(COC(=O)CN2C(=O)NC3(CCCCC3C)C2=O)cc1 (stereo not drawn)	14µM*	28%	·	·	?	0
CC(C)C(NC(=O)c1c(F)cccc1F)C(=O)N1CCN(c2ccccc2F)CC1 (stereo not drawn)	18%	-29%	11	-12	-29%	-18
CCn1cc(Br)c(C(=O)Nc2ccc(OC)cc2)n1	7%	·	21*	30	84%	-1
COc1ccc(OCCC(=O)N2CCCCC2)cc1	-1%	·	27*	35*	127%	16
CCCCN1C2=NCCCN2c2cc(C)c(C)cc21	?	13µM*	-2	-17	13µM*	-30
COc1ccc(/C=N/c2nc3ccccc3n2CCN2CCCCC2)cc1OC	-3%	-27%	-6	-18	·	-64*
CCN(CC)CCC(c1ccc(N(C)C)cc1)c1c(OC)cc(OC)c2c1OC(=O)CC2c1ccc(OC)cc1 (stereo not drawn)	·	·	-10	-4	·	·
COc1cc(C(=O)NNC(=O)c2ccccc2OCc2c(C)noc2C)cc(OC)c1OC	?	20%	·	·	?	46
